Data on 25 compounds can be found in PubChem BioAssay (EPA / NIEHS).

Active and inactive are the calls of the source. Rule for the calls: active = hit-call score of the fitted dose curve at least 0.9, where 1 is the maximum; inactive = score below 0.9.

Test [1] is described as follows: ATG_PBREM_CIS: Attagene CIS-FACTORIAL HepG2 Assay for human Phenobarbital-responsive Enhancer Module (PBREM) (AID 2282955). The note with it: HepG2 PBREM cis-reporter, Attagene multiplexed transcription; actives raise or lower the signal. Put shortly:
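HepG2, transient MRTU transfection, 24 h dosing; RNA → oligo(dT) RT → PCR → 6-FAM extension → HpaI → CE. Bidirectional fit vs DMSO.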

Test [2] addresses Paired box protein Pax-6 (Homo sapiens) (UniProt P26367). The test is described as follows: ATG_Pax6_CIS: Attagene CIS-FACTORIAL HepG2 Assay for human Paired Box 6 (PAX6) (AID 2282956). Conditions: HepG2 CIS-FACTORIAL PAX6 reporter transcription, RNA readout; actives raise or lower the signal. The essentials: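 HepG2 cells transiently transfected with multiplexed cis-promoter reporter units (endogenous TF activity) were dosed for 24 h. Reporter mRNA was quantified by RT-PCR, 6-FAM labeling, HpaI digestion and capillary electrophoresis; bidirectional fitting versus DMSO baseline.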

The nature of test [3]: ATG_PXRE_CIS: Attagene CIS-FACTORIAL HepG2 Assay for human Pregnane X Receptor Element (PXRE) (AID 2282957). Conditions: HepG2 Attagene CIS-FACTORIAL PXRE reporter, mRNA; actives raise or lower the signal. The essentials: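 Multiplexed cis-reporter assay in transiently transfected human HepG2 cells; 24 h chemical exposure. Reporter transcripts quantified by RT-PCR with fluorescent labeling and capillary electrophoresis.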

Test [4] can be described thus: ATG_PPRE_CIS: Attagene CIS-FACTORIAL HepG2 Assay for human Peroxisome Proliferator-activated Response Element (PPRE) (AID 2282958). Conditions: HepG2 PPRE cis-element reporter, Attagene transcription factor profiling; actives raise or lower the signal. Put shortly:
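Transcript-level reporter induction in transfected HepG2 cells after 24 h chemical exposure, quantified by fluorescence from RT-PCR products separated by capillary electrophoresis.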

Test [5] can be described thus: ATG_RORE_CIS: Attagene CIS-FACTORIAL HepG2 Assay for human RAR-related Orphan Receptor Element (RORE) (AID 2282959). The note with it: HepG2 Attagene cis-factorial RORE reporter, mRNA; actives raise or lower the signal. The essentials:
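Multiplexed reporter assay measuring mRNA induction from a cis promoter element in transiently transfected HepG2 cells after 24 h treatment. Detection via RT-PCR and capillary electrophoresis fluorescence; DMSO serves as baseline.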

Test [6] can be described thus: ATG_Sox_CIS: Attagene CIS-FACTORIAL HepG2 Assay for human SRY-box transcription factor (SOX) (AID 2282960). Conditions: HepG2 Attagene cis-factorial SOX reporter, mRNA; actives raise or lower the signal. Put shortly:
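Cells were transfected with reporter constructs under cis-regulatory promoters, then exposed to chemicals for 24 h. Reporter transcripts were quantified by fluorescence after RT-PCR and capillary electrophoresis; activity was fitted in both directions against DMSO.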

Test [7] is described as follows: ATG_SREBP_CIS: Attagene CIS-FACTORIAL HepG2 Assay for human Sterol Regulatory Element Binding (SREBP) (AID 2282962). The note with it: HepG2 Attagene cis-factorial SREBP reporter, mRNA; actives raise or lower the signal. The essentials: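 HepG2 cells transiently transfected with multiplexed cis-element reporter units report endogenous transcription factor activity. After 24 h of chemical exposure, reporter mRNA was quantified by RT-PCR, 6-FAM labelling, HpaI digestion and capillary electrophoresis; bidirectional fits used DMSO as baseline.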

Test [8] deals with Signal transducer and activator of transcription 3 (Homo sapiens) (UniProt P40763). The test is described as follows: ATG_STAT3_CIS: Attagene CIS-FACTORIAL HepG2 Assay for human Signal Transducer and Activator of Transcription 3 (STAT3) (AID 2282963). The note with it: HepG2, Attagene cis-factorial STAT3 reporter transcription; actives raise or lower the signal. Put shortly:
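HepG2 cells transiently transfected with multiple cis-element-driven reporter units report endogenous transcription factor activity. After 24 h compound exposure, reporter mRNA is measured by RT-PCR, 6-FAM labelling, HpaI digestion and capillary electrophoresis. Fitted bidirectionally versus DMSO.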

A short description of test [9]: ATG_TA_CIS: Attagene CIS-FACTORIAL HepG2 Assay for human TA Basal Promoter (AID 2282964). The note with it: HepG2 Attagene CIS-factorial TA basal promoter reporter; actives raise or lower the signal. Put shortly: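 HepG2 cells transiently transfected with multiplexed cis-promoter reporter units, dosed 24 h. Reporter mRNA measured by RT-PCR, 6-FAM labelling, HpaI digestion and capillary electrophoresis; bidirectional fit versus DMSO baseline, serving as background control.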

The target of test [10] is Transcription factor Sp1 (Homo sapiens) (UniProt P08047). The test is described as follows: ATG_Sp1_CIS: Attagene CIS-FACTORIAL HepG2 Assay for human Specificity Protein 1 (Sp1) (AID 2282961). Conditions: HepG2 Sp1 cis-reporter transcription, actives raise or lower the signal. The essentials: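 Measures mRNA induction of an Sp1-linked reporter in HepG2 cells 24 h post-dosing. Multiplexed reporters read by RT-PCR and capillary electrophoresis; DMSO serves as negative control and baseline.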
Transcription factor Sp1 (Homo sapiens), sequence (P08047 whole entry, looked up): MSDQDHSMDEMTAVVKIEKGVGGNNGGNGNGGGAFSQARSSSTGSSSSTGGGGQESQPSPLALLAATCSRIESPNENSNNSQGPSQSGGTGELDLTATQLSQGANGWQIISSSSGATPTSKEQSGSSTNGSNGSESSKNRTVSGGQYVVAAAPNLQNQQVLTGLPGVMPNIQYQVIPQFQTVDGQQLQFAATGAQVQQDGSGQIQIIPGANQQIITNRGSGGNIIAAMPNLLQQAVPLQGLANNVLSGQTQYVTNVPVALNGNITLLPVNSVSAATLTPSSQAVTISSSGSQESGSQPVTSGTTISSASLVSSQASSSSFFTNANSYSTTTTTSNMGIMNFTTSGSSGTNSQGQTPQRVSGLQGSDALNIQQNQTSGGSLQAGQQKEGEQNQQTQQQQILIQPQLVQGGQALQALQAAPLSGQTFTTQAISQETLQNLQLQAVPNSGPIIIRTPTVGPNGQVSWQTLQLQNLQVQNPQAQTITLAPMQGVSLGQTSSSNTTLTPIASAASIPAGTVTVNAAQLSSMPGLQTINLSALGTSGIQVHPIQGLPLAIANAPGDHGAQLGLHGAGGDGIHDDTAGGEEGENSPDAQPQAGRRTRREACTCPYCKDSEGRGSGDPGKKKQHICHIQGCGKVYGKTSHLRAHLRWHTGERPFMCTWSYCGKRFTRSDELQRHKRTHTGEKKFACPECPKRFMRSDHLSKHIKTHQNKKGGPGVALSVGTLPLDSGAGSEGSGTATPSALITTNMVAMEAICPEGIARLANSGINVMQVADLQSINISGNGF

Paired box protein Pax-6 (Homo sapiens), sequence (P26367 whole entry, looked up): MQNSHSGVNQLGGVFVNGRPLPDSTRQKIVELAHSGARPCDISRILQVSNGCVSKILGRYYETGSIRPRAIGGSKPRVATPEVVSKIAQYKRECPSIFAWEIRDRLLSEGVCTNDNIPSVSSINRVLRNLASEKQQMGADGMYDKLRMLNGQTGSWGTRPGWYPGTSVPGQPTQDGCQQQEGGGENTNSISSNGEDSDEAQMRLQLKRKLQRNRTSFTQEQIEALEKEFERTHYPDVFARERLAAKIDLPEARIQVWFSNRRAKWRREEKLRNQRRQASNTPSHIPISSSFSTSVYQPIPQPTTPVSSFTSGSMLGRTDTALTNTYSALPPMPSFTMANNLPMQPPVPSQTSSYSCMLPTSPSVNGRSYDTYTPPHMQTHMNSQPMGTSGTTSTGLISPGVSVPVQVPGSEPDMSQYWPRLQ
Signal transducer and activator of transcription 3 (Homo sapiens), sequence (P40763 whole entry, looked up): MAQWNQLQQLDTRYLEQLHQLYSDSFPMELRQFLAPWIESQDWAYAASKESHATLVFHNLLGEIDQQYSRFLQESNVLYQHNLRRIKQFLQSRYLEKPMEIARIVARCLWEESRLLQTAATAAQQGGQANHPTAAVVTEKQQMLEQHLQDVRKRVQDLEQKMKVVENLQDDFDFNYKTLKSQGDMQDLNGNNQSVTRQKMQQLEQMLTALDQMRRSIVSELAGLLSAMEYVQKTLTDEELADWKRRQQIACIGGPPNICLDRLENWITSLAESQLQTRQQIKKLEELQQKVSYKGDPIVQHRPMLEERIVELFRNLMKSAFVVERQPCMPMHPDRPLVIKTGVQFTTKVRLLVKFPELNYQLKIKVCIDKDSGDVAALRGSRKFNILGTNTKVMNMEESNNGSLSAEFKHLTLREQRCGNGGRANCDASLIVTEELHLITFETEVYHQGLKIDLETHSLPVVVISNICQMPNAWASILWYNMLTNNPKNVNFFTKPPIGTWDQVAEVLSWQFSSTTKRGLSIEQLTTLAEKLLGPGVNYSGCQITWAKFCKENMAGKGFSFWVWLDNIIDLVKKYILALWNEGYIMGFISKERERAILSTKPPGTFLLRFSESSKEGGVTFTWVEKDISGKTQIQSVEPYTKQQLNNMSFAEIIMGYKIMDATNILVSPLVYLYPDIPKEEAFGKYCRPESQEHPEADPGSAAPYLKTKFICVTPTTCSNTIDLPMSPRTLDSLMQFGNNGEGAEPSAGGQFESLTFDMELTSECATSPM

As to `CN(N=O)C(=O)N[C@@H]1[C@@H](O)[C@H](O)[C@@H](CO)O[C@@H]1O`, the outcome in test [1], in test [2], in [3], in test [4], in test [5] and in test [6] was inactive. For the same compound, the outcome in test [7], in [8] and in test [9] was inactive.

With `O=S(=O)(O)CCC(F)(F)C(F)(F)C(F)(F)C(F)(F)F`, the result in test [1], in test [2], in [3], in [4], in test [5] and in [6] was inactive. Further, the outcome in test [10], in test [7] and in test [9] was inactive.

Consider `NC(=O)C(F)(F)C(F)(F)C(F)(F)F`, for which the result in test [1], in [2], in test [3], in [4], in test [5] and in test [6] was inactive. Further, the result in test [10], in test [7] and in test [9] was inactive.

As for `c1ccc(C[P+](c2ccccc2)(c2ccccc2)c2ccccc2)cc1`, the result in test [1], in test [2], in test [3], in test [4], in [5] and in test [6] was inactive. The call in test [10], in [7] and in test [9] was inactive.

With `CCCCC(CC)COC(=O)c1ccc(N(C)C)cc1` (stereo unspecified), the result in test [1], in test [2], in test [5], in test [6], in [10] and in [7] was inactive. Moreover, in test [9], the call was inactive. The AC50 was 8.25 µM (active) in [3] and 32.6 µM (active) in test [4].

On to `COC(=O)c1ccc(C=O)cc1`, for which the outcome in test [1], in test [2], in [3], in test [4], in test [5] and in test [6] was inactive. Also, the call in test [7], in [8] and in [9] was inactive.

For `O=S(=O)(Cl)C(F)(F)C(F)(F)C(F)(F)C(F)(F)C(F)(F)C(F)(F)C(F)(F)C(F)(F)F`, the result in [1], in test [2], in [5], in [6], in test [10] and in [7] was inactive. The compound was called inactive in [9]. The concentration at half-maximal activity (AC50) in test [3] was 28.3 µM (active); in [4], 36.6 µM (active).

In the case of `COc1ccccc1C=O`, the outcome in test [1], in test [2], in test [3], in test [4], in test [5] and in [6] was inactive. Besides, the compound was classed as inactive in test [7] and in test [9].

Regarding `OCCCc1cccnc1`, the outcome in test [1], in [2], in test [3], in [4], in test [5] and in test [6] was inactive. Further, the compound was called inactive in test [10], in test [7] and in test [9].

For `CCN(CCO)S(=O)(=O)C(F)(F)C(F)(F)C(F)(F)C(F)(F)C(F)(F)C(F)(F)C(F)(F)C(F)(F)F`, the outcome in test [1], in test [2], in test [4], in [5], in test [6] and in [10] was inactive. Moreover, the result in test [7], in test [8] and in test [9] was inactive. Moreover, the AC50 in [3] was 9.56 µM (active).

As to `Nc1c(Br)cc([N+](=O)[O-])cc1Br`, the result in test [1], in test [2], in test [4], in test [5], in [6] and in [7] was inactive. The call in [8] and in test [9] was inactive. Also, in test [3], the AC50 is 26.7 µM (active).

In the case of `NC(=O)C(F)(F)C(F)(F)C(F)(F)C(F)F`, the result in test [1], in test [2], in test [3], in test [4], in [5] and in test [6] was inactive. Also, the result in test [10], in test [7] and in test [9] was inactive.

With `Nc1cccnc1N`, the outcome in [1], in [2], in [3], in [4], in test [5] and in test [6] was inactive. Also, the outcome in test [7], in test [8] and in [9] was inactive.

On to `C[Si](C)O[Si](C)C`, for which the outcome in test [1], in test [2], in [3], in [4], in test [5] and in [6] was inactive. The outcome in [7], in [8] and in test [9] was inactive.

For `O=C(c1ccccc1)c1ccc(Cl)cc1`, the AC50 in test [1] is 47.2 µM (active); in test [3], 27.5 µM (active). For the same compound, the result in test [2], in test [4], in test [5], in test [6], in test [7] and in test [8] was inactive. Moreover, in [9], the compound was called inactive.

For `O=c1cccc[nH]1`, the result in test [1], in test [2], in [3], in test [4], in [5] and in test [6] was inactive. In addition, the call in test [7], in [8] and in test [9] was inactive.

`O=C=Nc1cccc2c(N=C=O)cccc12`: the result in test [1], in test [2], in test [4], in test [5], in test [6] and in test [7] was inactive. The call in test [8] and in test [9] was inactive. Further, in test [3], the AC50 was 1.82 µM (active).

Turning to `O=C(O)CCC(F)(F)C(F)(F)C(F)(F)C(F)(F)C(F)(F)C(F)(F)C(F)(F)F`, the result in [1], in test [2], in [3], in test [5], in test [6] and in test [7] was inactive. The outcome in test [8] and in test [9] was inactive. In addition, in [4], the AC50 is 64.4 µM (active).

With `Cc1ccc(O)cn1`, the result in test [1], in [2], in test [3], in test [4], in test [5] and in [6] was inactive. Also, the result in test [10], in test [7], in test [8] and in [9] was inactive.

Consider `O=C(O)C(F)(F)C(F)(F)C(F)(F)OC(F)(F)F`, for which the result in [1], in [2], in [3], in test [4], in test [5] and in test [6] was inactive. Further, the compound was classed as inactive in [7], in test [8] and in [9].

Consider `OCC(F)(F)C(F)(F)C(F)(F)C(F)(F)C(F)(F)C(F)(F)C(F)(F)C(F)(F)CO`, for which the result in test [1], in test [2], in test [4], in test [5], in test [6] and in test [10] was inactive. For the same compound, the compound was called inactive in test [7] and in [9]. The AC50 in test [3] is 16.6 µM (active).

`CC(=O)C=O`: the result in test [1], in test [2], in test [3], in test [4], in test [5] and in test [6] was inactive. Besides, the outcome in test [7], in test [8] and in [9] was inactive.

Regarding `CCCCCCCCn1sc(Cl)c(Cl)c1=O`, the result in test [1], in [2], in [4], in [5], in [6] and in [10] was inactive. Besides, the compound was classed as inactive in test [8]. Further, the AC50 was 4.27 µM (active) in [3], 14.5 µM (active) in [7] and 8.12 µM (active) in test [9].

With `CCN=c1cc2oc3cc(NCC)c(C)cc3c(-c3ccccc3C(=O)OCC)c-2cc1C`, the result in test [1], in test [3] and in test [5] was inactive. The AC50 is 8.69 µM (active) in test [2]; 17 µM (active) in test [4]; 15.9 µM (active) in test [6]; 15.5 µM (active) in [7]; 11.1 µM (active) in test [9].

For `CCOC(OCC)OCC`, the outcome in test [1], in test [2], in test [4], in test [5], in test [6] and in test [7] was inactive. In addition, the call in test [8] and in test [9] was inactive. For the same compound, in [3], the AC50 was 28 µM (active).

The AC50 is the midpoint of the concentration-response curve, whichever way the signal moves.
